Compounds with a hit are over-represented: about 4.2% of the library has one in this group of screens.
VDR inhibitor: vitamin D3 receptor (human) inhibition; VDR-SRC2-3 peptide fluorescence polarization, 2 h; P11473; actives 0.93% (n = 400,000); Potency, µM, inactives show max response, negative = inhibition, most hits filed as inhibitors
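Signal is fluorescence polarization, reporting how far test compounds block the interaction of VDR with the SRC2-3 coregulator peptide after a 2 h room-temperature incubation.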
ALOX12 inh: ALOX12 (human) lipoxygenase inhibition; P18054; purified 12hLO, xylenol orange hydroperoxide absorbance; Potency, µM (titrated, usually from 108 µM), for the others: at the top dose activity change, negative = inhibition, usual class: inhibitors; actives 1.1% (n = 580,000)
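Purified human 12hLO (150 nM final) in 25 mM Hepes, 0.01% Triton X-100, pH 7.0 was preincubated 15 min at room temperature with compound. Then 40 uM arachidonic acid was added, 30 min. Hydroperoxide was read by Fe-XO absorbance ratio 573/405 nm.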
Sfp PPTase inh: Sfp phosphopantetheinyl transferase inhibition; Biochemical Sfp PPTase activity, qHTS; Potency, µM, inactives show largest response in the series, negative = inhibition, hits mostly inhibitors; actives 3.5% (n = 310,000); AID 1490;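 further: the enzyme is Sfp with the accession as filed and its product quenches rhodamine fluorescence; 0% = enzyme reaction without inhibitor and -100% = no enzyme wells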
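Fluorescence-quenching assay: 15 nM Sfp-PPTase preincubated 15 min at room temperature with compound, then 5 uM rhodamine-CoA and 12.5 uM BHQ-2-labelled YbbR peptide added. Fluorescence (ex 525/em 598 nm) read at start and after 30 min; difference gives rate.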
PLK1 PBD block: blocks phosphopeptide binding to human PLK1 polo-box domain; Potency, µM, without a hit: max response, negative = inhibition, actives largely listed as inhibitors; AID 720504; Plk1 PBD binding of FITC phosphopeptide, fluorescence polarization; actives 2.8% (n = 360,000); P53350; further: series mostly up to about 57 µM; nearly all actives have a fitted effect of over 65% in size
Target sequence (P53350 whole entry, looked up, the tested form may be a part): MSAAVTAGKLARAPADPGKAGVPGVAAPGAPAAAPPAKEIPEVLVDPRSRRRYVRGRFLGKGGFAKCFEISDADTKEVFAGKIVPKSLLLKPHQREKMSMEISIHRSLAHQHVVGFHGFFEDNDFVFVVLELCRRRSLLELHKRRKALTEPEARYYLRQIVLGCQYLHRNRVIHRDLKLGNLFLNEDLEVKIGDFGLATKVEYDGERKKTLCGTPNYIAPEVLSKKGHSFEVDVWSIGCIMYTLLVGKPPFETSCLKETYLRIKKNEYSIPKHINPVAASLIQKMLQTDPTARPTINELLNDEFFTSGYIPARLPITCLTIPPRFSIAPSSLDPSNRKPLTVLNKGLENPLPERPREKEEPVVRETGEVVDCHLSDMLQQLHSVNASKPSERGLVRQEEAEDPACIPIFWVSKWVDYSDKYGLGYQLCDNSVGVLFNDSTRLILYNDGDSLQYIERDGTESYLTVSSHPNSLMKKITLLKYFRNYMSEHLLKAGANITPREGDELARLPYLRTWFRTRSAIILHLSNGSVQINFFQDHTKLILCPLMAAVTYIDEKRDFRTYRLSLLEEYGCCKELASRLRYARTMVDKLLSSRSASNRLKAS
* hit, by the source's call; u = inconclusive; x = no result given. The call rests on the fitted dose curve; in most records, active means well fitted curve in the direction sought with a large enough effect; inconclusive means small, poorly fitted or top-dose-only effect, or another doubt; inactive means no such curve, though single readings can be large; an effect the other way counts as inactive or inconclusive. Unless noted, on the % scale 0 is the no-effect control and ±100 the full control effect; potency means the concentration at half of the fitted maximal effect.

SMILES | VDR inhibitor | ALOX12 inh | Sfp PPTase inh | PLK1 PBD block
COc1cc2cc(C(=O)Nc3ccccc3)c(N)nc2cc1OC | -19.0% | u | u | 23.8µM*
NS(=O)(=O)c1ccc(NC(=S)NCc2cccs2)cc1 | -4.7% | u | 20µM* | 23.8µM*
CN=C1N[C@H](c2ccccc2)N(c2ccccc2)S1 | 25.1µM* | -21.1% | 112µM* | x
CCC(=O)N1N=C(c2ccc(C)o2)CC1c1ccc(OC)cc1 (centres undefined) | 13.4% | -2.7% | -16.5% | -0.1%
O=C(/C=C/c1ccco1)c1cccnc1 | -27.8% | u | 50.1µM* | -29.3%
CC(=O)NC(c1ccc([N+](=O)[O-])cc1)c1c(O)ccc2ccccc12 (centres undefined) | -12.6% | u | 6.3% | -11.9%
O=C1C(=Cc2ccco2)CCCC1=Cc1ccco1 | -3.3% | 25.1µM* | x | -17.7%
O=C(Nc1nccs1)C1=COCCO1 | -0.7% | 4.4% | x | -11.2%
COc1cccc(NC(=O)c2ccc3c(O)c(S(=O)(=O)c4ccccc4)c(=O)[nH]c3c2)c1 | u | -17.3% | 23.9% | 23.8µM*
Cc1ccc(N2C(=O)/C(=C/c3cccnc3)SC2=S)cc1 | -9.6% | 2.6% | 2.0% | -3.6%
O=C(CN1C(=O)NC(c2ccc(Cl)cc2)C2=C1COC2=O)Nc1cccc(Br)c1 (centres undefined) | x | 10µM* | x | x
O=c1[nH]cc(S(=O)(=O)c2ccccc2)[nH]1 | -29.8% | 25.5% | 14.9% | 29.9µM*
O=C(CCSc1ccccc1)Nc1ccccc1Br | -12.6% | -5.9% | 6.9% | -21.4%
CCOc1nc(Nc2cc(Cl)ccc2OC)nc(OCC)n1 | 6.5% | 2.7% | -8.0% | -0.8%
O=C(NN1C(=O)/C(=C/C=C/c2ccco2)SC1=S)c1ccccc1O | 46.2% | 12.6µM* | 56.2µM* | 6.7µM*
N#CC1(Br)C(=N)c2ccccc2CC12CCCCC2 (centres undefined) | x | 0.562µM* | x | x
COC(=O)CC(NC(=S)NC(=O)c1ccccc1)c1ccc(Br)cc1 (centres undefined) | -2.5% | 7.94µM* | 3.3% | -6.1%
CC1=NN(c2ccc(C)cc2)C(=O)/C1=C\C=C\c1ccccc1 | 79.4µM* | u | u | -28.0%
CC(=O)Nc1cccc(-c2csc(NCc3ccccc3)n2)c1 | -10.2% | u | 39.8µM* | -10.0%
O=C(Cc1cccc2ccccc12)N/N=C/c1ccc(Sc2cccc3cccnc23)o1 | x | 372.8% | -5.1% | x
Cc1cc2nc(-c3ccc(=O)[nH]c3)n(C)c2cc1C | 0.5% | 0.0% | 11.1% | 0.7%
COc1cccc(OCc2nnc(SCC(=O)NCc3ccco3)n2CCc2ccccc2)c1 | -5.5% | -21.5% | 50.1µM* | -19.4%
COC(=O)C(CC(=O)c1ccc(Br)cc1)n1nc(C)cc1C (centres undefined) | u | -7.5% | 50.1µM* | -19.6%
CCOC(=O)C(=CNNc1cccc(Cl)c1)C(=O)OCC | u | 12.6µM* | u | 9.47µM*
CNC(=S)/N=C(/Nc1ccccc1)c1ccccc1 | -11.4% | u | -85.4% | -6.3%
SMILES | VDR inhibitor | ALOX12 inh | Sfp PPTase inh | PLK1 PBD block
CC1(C(=O)NS(=O)(=O)c2ccc(Br)cc2)CCN1C(=O)C1(c2ccccc2)CC1 (centres undefined) | x | -29.6% | x | 3.3%
O=C(NC(NNc1ccc([N+](=O)[O-])cc1)(C(F)(F)F)C(F)(F)F)c1ccc(F)cc1 | u | u | -6.3% | -26.2%
Cc1ccc(-c2csc(=S)[nH]2)cc1 | u | u | 35.5µM* | u
CCOc1cc2c(cc1OCC)C(C(=O)O)C(c1cc(OC)c(OC)c(OC)c1)N(C)C2=O (centres undefined) | -7.2% | -4.4% | 14.7% | -7.2%
Cc1ccc(OCCOCCN2CCCCC2)c([N+](=O)[O-])c1 | -0.6% | u | 56.2µM* | -5.2%
CC(C)(C)c1cc(CCC(=O)NN)cc(C(C)(C)C)c1O | 11.9% | 0.0% | 5.5% | -2.7%
Cc1cccc(C)c1Nc1sc(C(=O)c2ccccc2)c(N)c1C(=O)Nc1ccc(F)cc1 | 9.5% | 0.6% | x | x
Cc1ccc2c(=O)c(-c3nc(-c4cccc(F)c4)no3)cn(CC(=O)NCc3ccco3)c2n1 | x | 10µM* | x | x
Clc1ccccc1/C=N/NC1=Nc2cccc3cccc1c23 | -4.0% | -22.0% | -1.3% | -5.1%
CC(C(=O)Nc1cccc(C#N)c1)N(C)CCOc1ccccc1 (centres undefined) | -7.2% | u | 2.9% | -10.8%
Cc1cc(C)c2c(N)c(C(=O)NN3CC(=O)N(c4ccccc4)CC3=O)sc2n1 | -1.8% | 50.1µM* | 20.6% | -12.7%
COc1ccc(NC(=O)C(c2ccccn2)N(C(C)=O)c2ccc(C)cc2)cc1 (centres undefined) | -3.1% | -3.2% | -3.7% | -5.4%
Cc1ccc(S(=O)(=O)Nc2cc(C(C(=O)OC(C)C)C(=O)C(F)(F)F)c(O)c3ccccc23)c(C)c1 (centres undefined) | -6.3% | u | 56.2µM* | -19.5%
COc1ccc(-n2ncc3c(NCCC4=CCCCC4)ncnc32)cc1 | 3.9% | 3.55µM* | x | x
CCN(CC)C(=O)c1sc(NC(=O)c2ccoc2C)c(C(=O)OC)c1C | u | u | 31.6µM* | 21.2µM*
CCOC(=O)c1c(NC(=O)C2=C(C)NC(=S)NC2c2ccc(F)cc2F)sc(C)c1C (centres undefined) | -19.0% | 39.8µM* | -8.5% | -9.9%
COc1cccc(-c2nc(S(=O)(=O)c3ccc(C)cc3)c(N3CCCCCC3)o2)c1 | -22.2% | -27.5% | x | x
NCCNc1cccc2ccccc12 | 50.1µM* | u | 70.8µM* | x
COCC1CN(C(C)=O)CC12CCN(S(=O)(=O)c1cccc(OC)c1)CC2 (centres undefined) | x | 86.9% | x | x
COc1ccc(CNc2ncnc3c2cnn3-c2ccc(C)c(C)c2)cc1 | 2.5% | -25.4% | x | x
Nc1nc(O)c(N=Nc2ccc(S(N)(=O)=O)cc2)c(=O)[nH]1 | -12.7% | 0.0% | -7.3% | -0.4%
CCCN(CCC)S(=O)(=O)c1ccc(Cl)c([N+](=O)[O-])c1 | 9.4% | 10.5% | 6.0% | -11.5%
COC(=O)CCC(=O)Nc1ccc(C)cc1OC(=O)CCC(=O)OC | 3.9% | -9.0% | 79.4µM* | -17.6%
Cc1cc2c(SCC(=O)Nc3ccccc3O)ncnc2s1 | -17.5% | 0.0% | x | 29.9µM*
O=S(=O)(c1ccc(F)cc1)N1CN(Cc2ccco2)c2nc3ccccc3nc21 | -2.3% | u | 56.2µM* | -15.7%
CC1(C)NC(=O)N(CCCOc2ccccc2Br)C1=O | -11.0% | 0.0% | 7.5% | -13.7%
CCC1(C)Cc2c(sc3nc(SCC(=O)c4ccccc4)nc(N)c23)CO1 (centres undefined) | x | 4.9% | x | x
O=C1c2ccccc2C(=O)N1c1ccc2ncccc2c1 | -9.6% | x | x | x
c1cc2cn[nH]c2cc1NC1CCCCCC1 | -15.6% | -16.6% | 44.7µM* | u

Source: PubChem BioAssay (National Center for Advancing Translational Sciences (NCATS))
